From PubChem
An excerpt weighted towards active compounds, which were near 8.1% of everything screened.
Hedgehog inh = Sonic Hedgehog pathway inhibition; Shh-LIGHT2 Gli-luciferase reporter, 30 h; inhibition, % (test concentration not listed); hit rate 2.1% among 22,000; AID 2313;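 active means mean inhibition across valid replicates above about 65%, limit read from the data; inconclusive means mean under the limit, yet half or more replicates past it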;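 further: pathway switched on by Shh-conditioned medium diluted 1 in 25 in low serum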
PD-1 reversal = reversal of PD-1 mediated T-cell inhibition | activation, % (test concentration not listed) | primary human CD4 T cells, PD-L1 beads, CellTiter-Glo 96 h | 29,000 tested, under 10 active; call rule not given here;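 further: 0% = median vehicle wells and 100% = positive control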
MITF inhib = inhibitors of MITF; TRPM1 promoter luciferase, luminescence, 24 h; inhibition, % (no concentration beside the values); hit rate 0.28% among 37,000; AID 2240; in the data active means inhibition above about 85%; inconclusive means no clear call, values can overlap the other calls; inactive means below about 68%;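 further: human melanocyte line stably carrying TRPM1 promoter luciferase reporter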
NOMO-1 viab = STK33 inhibitor candidate reducing NOMO-1 cell viability. NOMO-1 AML viability, CellTiter-Glo luminescence, 72 h. inhibition, % (test concentration not listed). hit rate 7.5% among 37,000; in the data active means inhibition above about 80%; inconclusive means no clear call, values can overlap the other calls
* = called active by the depositor; ? = inconclusive; · = no result shown; ! = not active in a repeat.

SMILES | Hedgehog inh | PD-1 reversal | MITF inhib | NOMO-1 viab
CC(=O)C1C(=O)C2C3c4c[nH]c5cccc(c45)CC3C(C)(C)N2C1=O (centres undefined) | 25 | · | -36 | 10
O=S(=O)(NCC(O)Cn1c2ccc(Cl)cc2c2cc(Cl)ccc21)c1ccccc1 (centres undefined) | · | · | 5 | 113*
C=CCN1CCc2c(cc(O)c(O)c2Br)[C@@H](c2ccccc2)C1 | 31 | · | 31 | 109*
N#Cc1ccc(-c2cccs2)nc1SCC(=O)Nc1sc2c(c1C#N)CCCC2 | · | · | 17 | 44
C[C@H]1CN([C@@H](C)CO)C(=O)c2cc(NC(=O)Cc3cn(C)c4ccccc34)ccc2O[C@@H]1CN(C)Cc1ccc2c(c1)OCO2 | · | · | 11 | 98*
C[C@H](CO)N1C[C@H](C)[C@H](CN(C)Cc2ccc(Oc3ccccc3)cc2)Oc2ccc(NC(=O)Nc3ccc(F)cc3)cc2C1=O | 11 | 1 | 3 | 66
C[C@@H]1CN([C@H](C)CO)C(=O)c2cc(NC(=O)Nc3ccccc3)ccc2O[C@@H]1CN(C)C(=O)Nc1cccc2ccccc12 | 10 | -5 | -7 | 90*
COc1cc(S(=O)(=O)n2cnc3ccccc32)c(OC)cc1Cl | · | · | 0 | 84*
CN1CCN(CC(=O)N2N=C(c3c(-c4ccccc4)c4cc(Cl)ccc4[nH]c3=O)CC2c2ccccc2)CC1 (centres undefined) | · | -12 | 1 | 124*
C[C@@H]1CN([C@H](C)CO)C(=O)Cc2cc(NS(=O)(=O)c3cccs3)ccc2O[C@@H]1CN(C)Cc1ccc(-c2ccccc2)cc1 | -30 | -2 | -8 | 34
COc1cc([C@@H]2c3cc4c(cc3C(OC3O[C@@H]5COC(C)O[C@H]5[C@H](O)[C@H]3O)C3COC(=O)[C@@H]32)OCO4)cc(OC)c1O (some centres undefined) | 31 | · | 38 | 101*
COc1ccc(CN(C)C[C@@H]2Oc3c(NC(=O)Nc4ccccc4)cccc3C(=O)N([C@@H](C)CO)C[C@H]2C)cc1 | 6 | · | 22 | 100*
O=C(CN1CCCCC1)Nc1sc2c(c1C(=O)Nc1ccccc1)CCCC2 | · | -3 | 16 | 13
CCC1=Nc2ccc(Br)cc2C(c2ccccc2)N1CC(=O)NN (centres undefined) | · | 0 | -43 | 15
C[C@@H]1CN([C@H](C)CO)C(=O)c2cc(NC(=O)CCC(F)(F)F)ccc2O[C@@H]1CN(C)Cc1ccc(C(=O)Nc2ccccc2N)cc1 | · | -3 | 15 | 104*
C[C@@H]1CN([C@@H](C)CO)C(=O)c2cc(NC(=O)Nc3ccccc3)ccc2O[C@@H]1CN(C)Cc1ccc(Cl)c(Cl)c1 | 39 | 0 | 34 | 112*
C[C@@H]1CN([C@@H](C)CO)C(=O)Cc2cc(NC(=O)Nc3ccc(C(F)(F)F)cc3)ccc2O[C@@H]1CN(C)S(=O)(=O)c1cccs1 | 18 | -8 | 69 | 111*
CC1=CC(C)(C)N2C(=O)C(=O)c3cc(OC(=O)CN4C(=O)c5cccc6cccc(c56)C4=O)cc1c32 | · | -13 | -39 | 119*
CNC(=O)Nc1ccc(C(C)(C)C)cc1Br | -32 | 1 | -32 | -7
C[C@@H]1CN([C@H](C)CO)C(=O)Cc2cc(NC(=O)Cc3cn(C)c4ccccc34)ccc2O[C@@H]1CN(C)Cc1ccc(-c2ccccc2)cc1 | 1 | -5 | 26 | 110*
O=C1/C(=C\c2ccccc2)N=C2SCCCCN12 | -1 | 0 | -16 | 5
COc1ccc(N(CC(=O)Nc2ccc(Br)c(Cl)c2)S(C)(=O)=O)cc1Cl | · | 0 | 7 | 29
O=C(CSc1ncnc2scc(-c3ccccc3)c12)Nc1cccc(Cl)c1Cl | · | -3 | 2 | 36
C[C@@H]1CN([C@@H](C)CO)C(=O)Cc2cc(NS(=O)(=O)c3ccccc3)ccc2O[C@@H]1CN(C)Cc1ccc(Cl)c(Cl)c1 | 55 | -4 | 35 | 62
O=C(OCc1ccccc1[N+](=O)[O-])c1cccc(-c2nnc(-c3ccccc3)o2)c1 | · | · | 13 | 4
SMILES | Hedgehog inh | PD-1 reversal | MITF inhib | NOMO-1 viab
CNC(=O)C1OC(C)(C(C)(C)C)OC1C(=O)NC (centres undefined) | · | 0 | 2 | -27
C[C@@H]1CN([C@H](C)CO)C(=O)c2cc(NS(=O)(=O)c3ccc(F)cc3)ccc2O[C@@H]1CN(C)Cc1ccc(C(F)(F)F)cc1 | 14 | -1 | 13 | 112*
C[C@@H]1CN([C@@H](C)CO)C(=O)c2cc(NS(=O)(=O)c3cccs3)ccc2O[C@@H]1CN(C)Cc1ccc(-c2ccccc2)cc1 | 36 | 1 | 19 | 91*
Cc1ccc(S(=O)(=O)Nc2cccc3c2O[C@H](CN(C)Cc2ccc(Cl)c(Cl)c2)[C@H](C)CN([C@@H](C)CO)C3=O)cc1 | 17 | · | 9 | 104*
C[C@@H]1CN([C@H](C)CO)C(=O)c2cccc(NC(=O)c3ccc(-c4nccs4)cc3)c2O[C@H]1CN(C)Cc1ccc(C(F)(F)F)cc1 | 24 | · | 52 | 84*
C[C@@H]1CN([C@H](C)CO)C(=O)c2cc(NC(=O)c3ccncc3)ccc2O[C@H]1CN(C)Cc1ccc(Cl)c(Cl)c1 | · | 2 | -9 | 48
Cc1cc(=O)[nH]c(Nc2nc(C)c3cccc(C)c3n2)n1 | · | -8 | 31 | 130*
Cc1ccc(S(=O)(=O)c2c(C)nn(C(C)(C)C)c2OC(=O)c2ccccc2Br)cc1 | · | -2 | 11 | 105*
O=C(COc1ccc2cc(Br)ccc2c1)Nc1cccc([N+](=O)[O-])c1 | · | -1 | -24 | 17
O=C(COc1ccc(Cl)cc1Cl)NCCO | · | 0 | -10 | 8
